Test results from PubChem BioAssay (NCATS).
Results filed as inconclusive are left out. Calls of active or inactive are those of the source. The call rests on the fitted dose curve; in most records, active means well fitted inhibition curve with a large enough effect; inconclusive means small, poorly fitted or top-dose-only effect; inactive means flat fitted curve, though single readings scatter.

Columns and labels:
Experiment in all cases: qHTS profiling for inhibitors of Plasmodium falciparum proliferation (AID 504749); further: nearly all actives have a fitted effect of over 60% in size
ATS95 = settings: P. falciparum in erythrocytes, SYBR Green DNA, 72 h; series mostly up to 28.7 µM
Procedure, shortened: (§1)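 Quantitative HTS: compounds pinned into medium, infected erythrocytes added (0.3% parasitemia, 2.5% hematocrit), 72 h culture at 37 C under 5% CO2. Saponin/Triton lysis with SYBR Green I, overnight RT, then fluorescence read.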

C2A = settings: P. falciparum in erythrocytes, SYBR Green DNA, 72 h; series mostly up to 28.7 µM
Procedure, shortened: as §1

CP215 = settings: P. falciparum in erythrocytes, SYBR Green DNA, 72 h; series mostly up to 28.7 µM
Procedure, shortened: as §1

CP217 = settings: P. falciparum in erythrocytes, SYBR Green DNA, 72 h; series mostly up to 28.7 µM
Procedure, shortened: as §1

CP237 = settings: P. falciparum in erythrocytes, SYBR Green DNA, 72 h; series mostly up to 28.7 µM
Procedure, shortened: as §1

CP238 = settings: P. falciparum in erythrocytes, SYBR Green DNA, 72 h; series mostly up to 28.7 µM
Procedure, shortened: as §1

CP250 = settings: P. falciparum in erythrocytes, SYBR Green DNA, 72 h; series mostly up to 12.8 µM
Procedure, shortened: as §1

CP252 = settings: P. falciparum in erythrocytes, SYBR Green DNA, 72 h; series mostly up to 12.8 µM
Procedure, shortened: as §1

CP265 = settings: P. falciparum in erythrocytes, SYBR Green DNA, 72 h; series mostly up to 12.8 µM
Procedure, shortened: as §1

CP266 = settings: P. falciparum in erythrocytes, SYBR Green DNA, 72 h; series mostly up to 12.8 µM
Procedure, shortened: as §1

CP269 = settings: P. falciparum in erythrocytes, SYBR Green DNA, 72 h; series mostly up to 28.7 µM
Procedure, shortened: as §1

CP325 = settings: P. falciparum in erythrocytes, SYBR Green DNA, 72 h; series mostly up to 28.7 µM
Procedure, shortened: as §1

CP329 = settings: P. falciparum in erythrocytes, SYBR Green DNA, 72 h; series mostly up to 28.7 µM
Procedure, shortened: as §1

DIV17 = settings: P. falciparum in erythrocytes, SYBR Green DNA, 72 h; series mostly up to 28.7 µM
Procedure, shortened: as §1

GB4 = settings: P. falciparum in erythrocytes, SYBR Green DNA, 72 h; series mostly up to 28.7 µM
Procedure, shortened: as §1

N140 = settings: P. falciparum in erythrocytes, SYBR Green DNA, 72 h; series mostly up to 28.7 µM
Procedure, shortened: as §1

P93_24 = settings: P. falciparum in erythrocytes, SYBR Green DNA, 72 h; series mostly up to 28.7 µM
Procedure, shortened: as §1

PAD = settings: P. falciparum in erythrocytes, SYBR Green DNA, 72 h; series mostly up to 28.7 µM
Procedure, shortened: as §1

PC26 = settings: P. falciparum in erythrocytes, SYBR Green DNA, 72 h; series mostly up to 28.7 µM
Procedure, shortened: as §1

SC27B = settings: P. falciparum in erythrocytes, SYBR Green DNA, 72 h; series mostly up to 28.7 µM
Procedure, shortened: as §1

Measured: Potency

CCCC[N+]1(C)C2CC(OC(=O)C(CO)c3ccccc3)CC1C1OC12 (stereo not given)
inactive: all assays above

Oc1ccc2c3c1O[C@H]1[C@@H](O)CC[C@@]4(O)C(C2)N(CC2CCC2)CCC314 (stereo not given in full)
inactive: all assays above

CC(C)(O)C1C2OC(=O)C1[C@]1(O)C[C@H]3O[C@]34C(=O)O[C@H]2[C@]14C (stereo not given in full) (tested in a mixture with another compound)
inactive: all assays above

CNC(C)[C@@H](O)c1ccc(O)cc1 (stereo not given in full)
inactive: all assays above
